Results taken from PubChem BioAssay (NCATS).
Results filed as inconclusive are left out. The source made the active and inactive calls. Unless noted, the call rests on the fitted dose curve; in most records, active means well fitted curve in the direction sought with a large enough effect; inconclusive means small, poorly fitted or top-dose-only effect, or another doubt; inactive means no such curve, though single readings can be large; an effect the other way counts as inactive or inconclusive.

How the values were obtained:
[1] = target: Aldehyde dehydrogenase, mitochondrial (Homo sapiens) (UniProt P05091); assay: qHTS for Inhibitors of the Aldehyde Dehydrogenase Family (ALDH2) Confirmatory screens (AID 2061303; active means well fitted inhibition curve with a large enough effect; title and protocol of this record describe different tests; further: nearly all actives have a fitted effect of over 45% in size; further: potency means the concentration at half of the fitted maximal effect); details: ALDH inhibition qHTS; series mostly up to 45.4 µM
[2] = qHTS for Inhibitors of the Aldehyde Dehydrogenase Family (ALDH1A2, ALDH1A3, ALDH2, ALDH3A1) (AID 2061307); details: ALDH inhibition qHTS; series mostly up to 50.3 µM; further: nearly all actives have a fitted effect of over 50% in size; on Potency: test system not described further here; potency means the concentration at half of the fitted maximal effect
[3] = target: Aldehyde dehydrogenase, mitochondrial (Homo sapiens) (UniProt P05091); assay: qHTS for Inhibitors of the Aldehyde Dehydrogenase Family (ALDH2) Primary screen (AID 2061308); details: ALDH2 enzyme inhibition qHTS, 1536-well; series mostly up to 56 µM; further: nearly all actives have a fitted effect of over 55% in size; further: potency means the concentration at half of the fitted maximal effect
[4] = target: Retinaldehyde dehydrogenase 3 (Homo sapiens) (UniProt P47895); assay: qHTS for Inhibitors of the Aldehyde Dehydrogenase Family (ALDH1A3) Confirmatory screens (AID 2061311); details: ALDH inhibition qHTS; series mostly up to 46 µM; further: nearly all actives have a fitted effect of over 60% in size; further: potency means the concentration at half of the fitted maximal effect
[5] = target: Retinaldehyde dehydrogenase 3 (Homo sapiens) (UniProt P47895); assay: qHTS for Inhibitors of the Aldehyde Dehydrogenase Family (ALDH1A3) Primary screen (AID 2061315); details: ALDH inhibition qHTS; series mostly up to 56 µM; further: potency means the concentration at half of the fitted maximal effect
[6] = target: Aldehyde dehydrogenase 1A1 (Homo sapiens) (UniProt P00352); assay: qHTS for Inhibitors of the Aldehyde Dehydrogenase Family (ALDH1A1) Confirmatory screens (AID 2061316); details: ALDH inhibition qHTS; series mostly up to 47.3 µM; further: nearly all actives have a fitted effect of over 65% in size; further: potency means the concentration at half of the fitted maximal effect
[7] = target: Retinaldehyde dehydrogenase 3 (Homo sapiens) (UniProt P47895); assay: qHTS for Inhibitors of the Aldehyde Dehydrogenase Family (ALDH1A3) Validation screen (AID 2061312); details: ALDH1A3 enzyme inhibition qHTS validation, fluorescence; series mostly up to 84.7 µM; further: nearly all actives have a fitted effect of over 45% in size
[8] = target: Retinal dehydrogenase 2 (Homo sapiens) (UniProt O94788); assay: qHTS for Inhibitors of the Aldehyde Dehydrogenase Family (ALDH1A2) Confirmation screens (AID 2061314); details: ALDH1A2 enzyme inhibition qHTS confirmation; series mostly up to 45.9 µM; further: nearly all actives have a fitted effect of over 65% in size; further: potency means the concentration at half of the fitted maximal effect
[9] = BET inhibitor-based combinations targeting novel dependencies in MECOM-rearranged (r) AML: AML-191 cell line (AID 2202236; further: potency means the concentration at half of the fitted maximal effect; nearly all actives have a fitted effect of over 35% in size); details: AML-191 viability, CellTiter-Glo luminescence, 48 h; series mostly up to 46 µM
How it was run: (§1)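 Readout: CellTiter-Glo luminescence. Exposure: 48 h, 11 concentrations, 500 cells/well. Metric: AUC and within-line Z-AUC after DMSO/empty-well normalization.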

[10] = BET inhibitor-based combinations targeting novel dependencies in MECOM-rearranged (r) AML: AML-194 cell line (AID 2202237; further: potency means the concentration at half of the fitted maximal effect; nearly all actives have a fitted effect of over 40% in size); details: AML-194 (MECOM-r AML) viability, CellTiter-Glo, 48 h; series mostly up to 46 µM
How it was run: as §1

Measured: Potency

O=C(Cc1ccc(Cl)c(Cl)c1)Nc1ccc(S(=O)(=O)Nc2cccc(C(=O)O)c2)cc1
inactive: [1] | [2] | [3] | [4] | [5] | [6]

O=C1c2ccccc2NC(c2ccc(Br)o2)N1O (configuration not stated)
active: [1] 5.04 µM | [2] 10.1 µM | [3] 1.41 µM | [4] 7.12 µM | [6] 1.79 µM

CCN(CC)CCOc1ccc(/C(=C(\Cl)c2ccccc2)c2ccccc2)cc1
active: [9] 18.6 µM | [10] 23.5 µM
not listed: [4]
inactive: all other assays above

Cc1cc(C)cc(C(=O)NOCCCCCC(=O)NO)c1
inactive: [1] | [2] | [3] | [8]
active: [5] 6.31 µM

CC(C)(C)OC(=O)N1CCN(c2ccc(NCc3ccnc(-c4ccc(C#N)cc4)n3)cc2)CC1
active: [1] 0.504 µM | [2] 0.357 µM | [3] 0.282 µM
inactive: [8] | [5]

Cc1cc(=O)oc2c(C=O)c(O)ccc12
active: [4] 12.7 µM | [6] 8.96 µM
inactive: [1] | [2] | [3]

O=C1c2ccccc2C(=O)N1c1ncccc1O
inactive: [1] | [2] | [3] | [4] | [5] | [6]

COc1cc(/C=C/c2cc(O)cc(O[C@@H]3O[C@H](CO)[C@@H](O)[C@H](O)[C@H]3O)c2)ccc1O
active: [5] 6.31 µM
inactive: [1] | [2] | [3] | [8] | [6]

Cc1cc2c(s1)c(C=O)c(C(=O)NCc1ccccc1F)n2C
inactive: [1] | [3] | [8] | [5]
active: [2] 1.27 µM

COc1cccc(CNc2ccc([S+](=O)([O-])Nc3cc4ccccc4s3)cc2)c1O
active: [4] 11.3 µM
inactive: [1] | [2] | [3] | [5] | [6]

O=C(O)c1ccc(-n2cccc2/C=C2\SC(=O)N(Cc3ccccc3Cl)C2=O)cc1
inactive: [1] | [3] | [5]
active: [2] 7.12 µM | [8] 5.65 µM

Fc1cc(Nc2nc(-c3ccncc3)nc3ccccc23)ccc1N1CCNCC1
inactive: [1] | [2] | [3] | [8] | [5]

O=C1CC(c2ccccc2)Cc2[nH]c(=O)c(-c3nc(-c4ccc(F)cc4)cs3)cc21 (configuration not stated)
inactive: [1] | [2] | [3] | [8] | [5]

O=C(Nc1ncc(Cc2ccc(C(F)(F)F)cc2)s1)c1ncc(-c2ccccc2)[nH]1
inactive: [1] | [2] | [3] | [8] | [5]

O=C(O)c1cccc(-n2cccc2)c1
inactive: [1] | [2] | [3] | [4] | [5] | [6]

COc1ccc(-c2nc3ccccc3c(=O)n2Cc2ccc(CNC(=O)CO)cc2)cc1COc1ccc(NC(C)=O)cc1
active: [2] 8.96 µM | [8] 15.9 µM
inactive: [1] | [3]

CN1CCN(C2CCN(Cc3ccc(O)c4ncccc34)CC2)CC1
inactive: [1] | [2] | [3] | [8]

O=C(Nc1ccc(Cl)c(Cl)c1)Nc1nnc(NC2CCNCC2)s1
active: [4] 11.3 µM
inactive: [1] | [2] | [3] | [6]

CCN(CC)c1cc2c(cc1S(=O)(=O)Nc1ccc(C)c(C)c1)CCC(=O)N2
inactive: [1] | [2] | [3] | [8] | [5]

Cc1cccc(-n2cnc3cc(C(=O)N4CCC(Br)CC4)ccc32)c1
inactive: [1] | [2] | [3] | [8] | [5]

COc1ccc(C(=O)N(Cc2ccccc2)Cc2ccc(OC)c(COc3ccc(NC(C)=O)cc3)c2)c(O)c1
inactive: [1] | [2] | [3] | [5]

CCCc1nnc(-c2cnn(C)c2N)n1CCCn1ccnc1
inactive: [1] | [2] | [3] | [8] | [5] | [6]

Cc1c(Cl)cccc1NS(=O)(=O)c1cc2c(cc1Cl)CCC(=O)N2
inactive: [1] | [2] | [3] | [5] | [6]
active: [8] 12.7 µM

O=C(Cc1ccc(Cl)c(Cl)c1)Nc1ccc(S(=O)(=O)O)cc1
inactive: [1] | [2] | [3] | [8] | [5] | [6]

N[C@@H](CO)C(=O)Nc1ccc(Cl)cc1C(=O)c1ccc[nH]1
inactive: [1] | [2] | [3] | [5]

COc1ccc(C2Nc3ccccc3C(=O)N2Cc2ccc(C(C)(C)C)cc2)cc1COc1ccc(NC(C)=O)cc1 (configuration not stated)
active: [1] 1.58 µM | [2] 3.57 µM
inactive: [3] | [5]
